From PubChem
Rows were chosen to be rich in hits. Some 9.3% of all compounds tested hit in one or more screens of this group.
Vaccinia Venus = qHTS for Stage-Specific Inhibitors of Vaccinia Orthopoxvirus: Venus Reporter Primary qHTS. Vaccinia virus Venus reporter expression, fluorescence. Potency, µM (top dose mostly 36.5 µM), inactives show top-dose activity change, negative = inhibition, actives largely listed as inhibitors. hit rate 0.46% among 330,000; calls by dose curve; tested in A549 cells; also: potency is read from the fitted curve at half-maximal effect; nearly all actives have a fitted effect of over 30% in size
FMDV inh = High Throughput Screening for Foot and Mouth Disease Virus Antivirals; Potency, µM (series often up to 57.9 µM), for inactives: at the top dose activity change, negative = inhibition, actives largely listed as inhibitors; hit rate 1.2% among 410,000; FMDV antiviral cell-based qHTS; calls by dose curve; tested in HEK293T cells; also: read-out not given here; potency is read from the fitted curve at half-maximal effect; nearly all actives have a fitted effect of over 45% in size
HCV inhibitor = qHTS Assay for Inhibitors of Hepatitis C Virus (HCV); Huh7.5.1 HCVcc-Cre infection, luciferase reporter, 44 h; Potency, µM (doses to about 41.8 µM), without a hit: top-dose activity change, negative = inhibition, hits mostly inhibitors; hit rate 3.4% among 340,000; also: potency is read from the fitted curve at half-maximal effect
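Luciferase read-out (15 sec integration) after a 15 min room-temperature substrate step quantifies HCVcc-Cre infection. Cells, 1,000 per well, had compound added 4 h post-plating, then virus at ~0.5 moi, and were cultured 44 h.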
Vaccinia mCherry = qHTS for Stage-Specific Inhibitors of Vaccinia Orthopoxvirus: mCherry Reporter Primary qHTS; Vaccinia virus mCherry reporter infection, fluorescence; Potency, µM (top dose mostly 36.5 µM), without a hit: at the top dose activity change, negative = inhibition, hits mostly inhibitors; hit rate 0.63% among 310,000; calls by dose curve; tested in A549 cells; also: potency is read from the fitted curve at half-maximal effect; nearly all actives have a fitted effect of over 35% in size
HCMV inh = qHTS Assay for inhibitors of the human cytomegalovirus (HCMV); HFF cells, HCMV-luciferase reporter, 72 h; stronger effect = lower value; activity change, negative = inhibition, % at 57.5 µM; hit rate 4.5% among 410,000; in the data active = activity change below about -60%; inconclusive = no clear call, values can overlap the other calls; inactive = above about -39%
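Human foreskin fibroblasts infected with luciferase-reporter HCMV at MOI 1 PFU/cell, compounds at two doses. Luciferase measured 72 h post infection; normalized to buffer-only basal and Salinomycin (10uM) controls.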
Sm TGR block = qHTS Assay for the Inhibitors of Schistosoma Mansoni Peroxiredoxins. purified TGR, DTNB reduction, TNB absorbance 405 nm. Schistosoma mansoni thioredoxin glutathione reductase (TGR), Q962Y6. hit rate 3% among 360,000. Potency, µM (series often up to 114 µM), without a hit: top-dose activity change, negative = inhibition, most hits filed as inhibitors. AID 485364, 2010; also: potency is read from the fitted curve at half-maximal effect; nearly all actives have a fitted effect of over 60% in size
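TGR 20 nM + NADPH 100 uM (dispensed conc.), cpd preinc 15 min RT; start with NADPH (500 uM addition) then DTNB (15 mM addition). Kinetic TNB absorbance, 405 nm filter. Four-parameter Hill fit across titration.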
* = called active by the depositor; i = inactive; ? = inconclusive; · = no result given; ! = not confirmed by another sample. Unless noted, calls follow the shape of the dose curve; as a rule, active = well fitted curve in the direction sought with a large enough effect; inconclusive = small, poorly fitted or top-dose-only effect, or another doubt; inactive = no such curve, though single readings can be large; an effect the other way counts as inactive or inconclusive. % is scaled to controls: 0 for no effect and ±100 for the full control effect.

SMILES	Vaccinia Venus	FMDV inh	HCV inhibitor	Vaccinia mCherry	HCMV inh	Sm TGR block
Cc1cc(Nc2cccc(Cl)c2)nc2ccc(NC(=O)Cc3ccc(Cl)cc3)cc12	?	-29.2%	·	-26.3%	-104.3*	8.0%
CCN1CCc2c(sc(NC(=O)c3cc4ccccc4cc3OC)c2C(N)=O)C1	?	-7.9%	8.91µM*	14.1µM*	-113.4*	-1.6%
CCc1cc2cc(C)cc(C)c2[nH]c1=S	·	-8.4%	1.9%	·	46.5	-6.3%
O=C(O)c1cccc(Cn2c(Cl)c(/C=N/NC(=O)c3ccccc3Cl)sc2=O)c1	-8.9%	-19.7%	32.7%	i	-5.4	-4.7%
Cc1cccc(NC(=O)CN2C(=O)N/C(=C/c3cc(C)n(C)c3C)C2=O)c1	2.3%	-0.3%	4.8%	-6.9%	-9.4	25.1µM*
O=C(/C=C/c1ccc(S(=O)(=O)N2CCOCC2)cc1)N1CCN(c2ccc(F)cc2)CC1	-25.7%	?	-15.8%	?	-62.8*	?
CN(C)c1nc2c(N)ncnc2n1C1OC(CO)C(O)C1O (stereo unspecified)	-8.6%	-6.2%	29.7%	-14.8%	-19.5	·
O=c1[nH]nc(-c2ccc[nH]2)[nH]1	-11.6%	-24.3%	·	-5.2%	7.4	·
CCOC(=O)c1c(C)nc2ncccn12	-4.7%	-2.1%	11.8%	-11.1%	-36.2	9.6%
Cc1cccc(/C(N)=N/OC(=O)C23CC4CC(CC(C4)C2)C3)c1	-10.5%	0.0%	9.2%	-8.4%	-28.8	-0.4%
COC(=O)[C@]1(C)CC[C@@]2(C)CC[C@@]3(C)C4=CC=C5C(=CC(=O)C(O)=C5C)[C@@]4(C)CC[C@@]3(C)C2C1 (stereo partly specified)	-26.6%	10µM*	·	-17.2%	·	·
Cc1ccc(C2/C=C\CC(NC(=O)OCC3c4ccccc4-c4ccccc43)CC(=O)N2Cc2ccccc2)cc1 (stereo unspecified)	-7.7%	-28.5%	17.8µM*	-16.4%	-18.2	·
Cc1ccc2c(c1)NC(=O)CC(c1ccccc1)=N2	-7.9%	11.5%	3.16µM*	-12.4%	?	-2.9%
COCCn1c(C)cc2c(c1=O)C(c1ccccc1F)C(C#N)=C(N)O2 (stereo unspecified)	3.1%	-4.1%	2.6%	-15.5%	44.9	3.0%
COc1cccc(NC(=O)CN(C)C(=O)/C=C/c2cn(-c3ccccc3)nc2-c2ccc(OC)c(OC)c2)c1	·	-32.0%	?	·	-5.5	·
Cc1ccc(S(=O)(=O)NCC(=O)NCC(=O)NCCc2ccccc2F)cc1C	-14.7%	-5.8%	-8.7%	-2.6%	?	0.9%
COc1ccc(C(=O)OCC(=O)c2ccc(C3CCCCC3)cc2)cc1	-3.7%	?	?	-10.0%	?	?
Cc1ccc(-c2nc(C(Cl)Cl)c3ccccc3n2)cc1	·	39.4%	3.55µM*	·	-7.7	16.3%
CN(c1ccc(OCC(=O)Nc2nc3ccccc3s2)cc1)S(=O)(=O)c1ccccc1	·	11.2µM*	?	·	?	2.6%
COc1cc(CNCCc2c[nH]c3ccccc23)ccc1OCc1ccc(F)cc1	?	-7.3%	12.6µM*	10µM*	17.2	64.8%
CCc1ccc(NC(=O)c2sc3nc(C)nc(N4CCN(c5ccccn5)CC4)c3c2C)cc1	-0.4%	2.24µM*	1.2%	-3.3%	?	0.4%
CC(=O)Nc1sc2c(c1-c1nc3ccccc3s1)CCN(C(C)C)C2	10µM*	-10.2%	8.91µM*	12.6µM*	·	16.0%
COc1ccccc1OCC(=O)NNC(=O)Nc1ccc(Cl)cc1	-25.7%	-11.9%	-24.9%	-18.5%	-63.8*	10.8%
CCOC(=O)c1cnc2ccc(Br)cc2c1NCCCN1CCOCC1	·	-11.4%	-7.6%	·	-25.2	44.7µM*
O=C1C(N2CCOCC2)=C(n2nnc3ccccc32)C(=O)c2ccccc21	?	10µM*	7.08µM*	?	-100.4*	?
SMILES	Vaccinia Venus	FMDV inh	HCV inhibitor	Vaccinia mCherry	HCMV inh	Sm TGR block
C/C=C\C(=O)Nc1cccc(C2=NOC3(C2)C[C@H](C(N)=O)N(C(=O)Cc2ccc([N+](=O)[O-])cc2)C3)c1 (stereo partly specified)	-7.0%	-19.8%	-5.0%	i	33.2	-19.7%
Cc1cccc(OCc2nc(C#N)c(NCc3ccccc3Cl)o2)c1	-3.3%	11.2%	·	-16.2%	26.0	3.3%
COCCN(CCOC)C(=O)N1CCOCC1	-15.7%	-0.4%	5.6%	i	0.0	0.7%
O=C(c1nc2ccc(Cl)cn2c1CN1CCCC(CO)C1)N1CCc2ccccc2C1 (stereo unspecified)	-8.9%	-7.0%	?	-13.0%	-3.7	-14.1%
Cc1cc(N2CC(C)OC(C)C2)n2cc(-c3ccccc3)nc2n1 (stereo unspecified)	-2.2%	3.8%	-18.4%	i	-98.5*	-3.5%
CCn1c2ccc(OC)cc2c2nc3ccccc3nc21	-24.8%	0.0%	7.94µM*	·	54.8	1.3%
Cn1c2ccc(F)cc2c2ncn(CC3CCCO3)c(=O)c21 (stereo unspecified)	·	19.4%	8.8%	·	38.1	12.1%
CCOC(=O)c1c(C)[nH]c(CCC(=O)Nc2ccccc2C(=O)OC)c1C	-7.5%	-8.2%	·	-10.7%	-72.6*	0.1%
COc1cc(/C=C/C(=O)OC2CC3CCC2(C)C3(C)C)ccc1O (stereo unspecified)	-8.7%	17.2%	?	-2.1%	-102.6*	-23.0%
O=C(c1ccco1)N1CCN(C(=O)c2cccc3c2C(=O)N(C2CCCCC2)C3)CC1	2.0%	-6.2%	-9.0%	i	-32.6	50.1µM*
COc1cc(/C=C/C(=O)OCC(=O)N2CC3(C)CC2CC(C)(C)C3)ccc1O (stereo unspecified)	-23.3%	?	1.4%	i	-73.3*	-25.4%
Cc1ccc(/C=C/C2=Cc3c(sc(NC(=O)CSc4n[nH]c(N)n4)c3C#N)C(C)(C)C2)o1	·	·	·	·	·	2.51µM*
CCOC(=O)c1c(C)oc2c1cc(NS(=O)(=O)c1ccc(C(=O)O)cc1)c1ccccc12	7.5%	6.3%	-4.7%	-15.2%	39.5	28.2µM*
COc1ccc(C2=NO[C@@H]3C(=O)N(c4cccc(C)c4C)C(=O)[C@H]23)cc1OC	·	7.6%	11.7%	·	2.3	-14.3%
COc1ccc(CCNC(=O)COc2ccc(N(C)S(=O)(=O)c3ccc(Cl)cc3)cc2)cc1	?	?	7.08µM*	?	-18.0	3.7%
N#CC1=C(N)N2C(=C(C#N)C1c1ccc(Br)cc1)Nc1ccccc12 (stereo unspecified)	·	?	6.31µM*	·	-100.2*	-2.9%
COc1cccc(/C=C(\C#N)c2nc3ccc(C)cc3[nH]2)c1OCC(=O)O	·	-1.2%	2.6%	·	27.9	1.4%
